Measured values taken from ChEMBL document CHEMBL1961873, “Compounds: GSK PKIS; Assays: Nanosyn kinase panel” (2012).

Assays:
[1] = target: MAP/microtubule affinity-regulating kinase 3 (Homo sapiens) (UniProt P27448); details: at 1 µM;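 note: reported values are averaged percent inhibition of MARK3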
[2] = target: T1, MAP/microtubule affinity-regulating kinase 4 (Homo sapiens) (UniProt Q96L34); details: at 0.1 µM
T1 sequence (whole entry): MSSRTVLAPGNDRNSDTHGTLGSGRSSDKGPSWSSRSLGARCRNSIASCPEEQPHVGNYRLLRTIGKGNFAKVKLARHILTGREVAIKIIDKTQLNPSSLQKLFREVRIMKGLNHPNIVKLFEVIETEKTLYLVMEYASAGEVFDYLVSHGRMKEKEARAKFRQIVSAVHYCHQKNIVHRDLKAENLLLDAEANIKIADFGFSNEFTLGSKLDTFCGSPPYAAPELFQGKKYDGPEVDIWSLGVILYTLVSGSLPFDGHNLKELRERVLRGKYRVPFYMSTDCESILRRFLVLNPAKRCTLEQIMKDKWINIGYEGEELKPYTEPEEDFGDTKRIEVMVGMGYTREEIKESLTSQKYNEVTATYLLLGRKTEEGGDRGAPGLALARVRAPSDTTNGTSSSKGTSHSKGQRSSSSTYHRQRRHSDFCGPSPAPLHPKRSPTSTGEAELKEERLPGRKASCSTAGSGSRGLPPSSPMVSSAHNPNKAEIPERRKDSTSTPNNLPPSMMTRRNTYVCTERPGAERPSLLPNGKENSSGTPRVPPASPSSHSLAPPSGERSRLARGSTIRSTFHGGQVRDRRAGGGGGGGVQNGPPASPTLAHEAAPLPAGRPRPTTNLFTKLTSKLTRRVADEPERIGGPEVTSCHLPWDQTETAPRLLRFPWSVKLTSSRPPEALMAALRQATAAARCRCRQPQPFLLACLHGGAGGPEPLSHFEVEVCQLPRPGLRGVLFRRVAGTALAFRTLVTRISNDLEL

[3] = target: T1, MAP/microtubule affinity-regulating kinase 4 (Homo sapiens); details: at 1 µM
[4] = target: Maternal embryonic leucine zipper kinase (Homo sapiens) (UniProt Q14680); details: at 0.1 µM
Sequence of Maternal embryonic leucine zipper kinase (Homo sapiens) (Q14680 whole entry, looked up): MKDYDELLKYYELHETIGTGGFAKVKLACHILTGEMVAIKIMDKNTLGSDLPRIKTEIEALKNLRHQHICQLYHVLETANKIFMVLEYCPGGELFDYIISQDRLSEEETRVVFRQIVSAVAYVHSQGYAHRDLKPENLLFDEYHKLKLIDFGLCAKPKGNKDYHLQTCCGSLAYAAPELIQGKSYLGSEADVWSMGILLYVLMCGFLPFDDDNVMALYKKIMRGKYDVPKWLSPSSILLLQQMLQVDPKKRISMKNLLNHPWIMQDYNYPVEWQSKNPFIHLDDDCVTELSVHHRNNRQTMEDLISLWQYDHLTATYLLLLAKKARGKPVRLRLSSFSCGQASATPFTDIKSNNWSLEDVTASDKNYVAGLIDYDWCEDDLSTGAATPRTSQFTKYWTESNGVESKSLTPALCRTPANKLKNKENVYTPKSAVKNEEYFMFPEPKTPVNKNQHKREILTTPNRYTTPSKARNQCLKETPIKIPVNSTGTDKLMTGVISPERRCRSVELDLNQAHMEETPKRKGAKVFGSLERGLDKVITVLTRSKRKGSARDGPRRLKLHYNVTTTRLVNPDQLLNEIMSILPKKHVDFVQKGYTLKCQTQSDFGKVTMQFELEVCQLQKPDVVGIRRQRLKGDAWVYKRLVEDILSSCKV

[5] = target: Maternal embryonic leucine zipper kinase (Homo sapiens) (UniProt Q14680); details: at 1 µM
[6] = target: MAP kinase-interacting serine/threonine-protein kinase 1 (Homo sapiens) (UniProt Q9BUB5); details: at 0.1 µM
Sequence of MAP kinase-interacting serine/threonine-protein kinase 1 (Homo sapiens) (Q9BUB5 whole entry, looked up): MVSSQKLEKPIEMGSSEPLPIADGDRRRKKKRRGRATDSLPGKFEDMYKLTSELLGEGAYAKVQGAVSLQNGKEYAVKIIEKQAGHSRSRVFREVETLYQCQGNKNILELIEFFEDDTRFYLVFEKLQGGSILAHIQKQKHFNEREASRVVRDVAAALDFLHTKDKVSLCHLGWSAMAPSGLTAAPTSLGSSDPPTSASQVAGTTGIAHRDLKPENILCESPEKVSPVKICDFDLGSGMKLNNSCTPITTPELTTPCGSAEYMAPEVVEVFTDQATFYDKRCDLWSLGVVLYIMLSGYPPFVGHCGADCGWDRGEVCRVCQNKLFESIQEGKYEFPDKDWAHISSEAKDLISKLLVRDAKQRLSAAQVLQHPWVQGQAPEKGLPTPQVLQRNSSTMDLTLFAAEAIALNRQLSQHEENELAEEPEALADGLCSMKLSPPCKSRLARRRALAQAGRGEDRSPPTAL

[7] = target: MAP kinase-interacting serine/threonine-protein kinase 1 (Homo sapiens) (UniProt Q9BUB5); details: at 1 µM
[8] = target: MAP kinase-interacting serine/threonine-protein kinase 2 (Homo sapiens) (UniProt Q9HBH9); details: at 0.1 µM
Sequence of MAP kinase-interacting serine/threonine-protein kinase 2 (Homo sapiens) (Q9HBH9 whole entry, looked up): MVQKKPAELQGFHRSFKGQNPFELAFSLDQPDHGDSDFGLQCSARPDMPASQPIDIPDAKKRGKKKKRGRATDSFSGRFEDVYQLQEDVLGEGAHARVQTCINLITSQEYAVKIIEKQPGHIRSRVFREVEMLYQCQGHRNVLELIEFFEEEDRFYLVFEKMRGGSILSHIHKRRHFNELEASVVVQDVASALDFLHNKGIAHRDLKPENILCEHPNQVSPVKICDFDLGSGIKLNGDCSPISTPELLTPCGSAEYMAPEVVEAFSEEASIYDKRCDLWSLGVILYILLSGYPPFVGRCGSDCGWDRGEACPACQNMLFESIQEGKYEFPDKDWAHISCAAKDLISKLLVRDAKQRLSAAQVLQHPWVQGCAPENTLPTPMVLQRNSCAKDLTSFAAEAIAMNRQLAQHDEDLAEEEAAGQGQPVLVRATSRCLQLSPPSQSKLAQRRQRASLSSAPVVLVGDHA

[9] = target: MAP kinase-interacting serine/threonine-protein kinase 2 (Homo sapiens) (UniProt Q9HBH9); details: at 1 µM
[10] = target: Serine/threonine-protein kinase MARK2 (Homo sapiens) (UniProt Q7KZI7); details: at 0.1 µM;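 note: mean percent inhibition of PAR-1Balpha kinase activity, reported from the GSK PKIS screen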
Sequence of Serine/threonine-protein kinase MARK2 (Homo sapiens) (Q7KZI7 whole entry): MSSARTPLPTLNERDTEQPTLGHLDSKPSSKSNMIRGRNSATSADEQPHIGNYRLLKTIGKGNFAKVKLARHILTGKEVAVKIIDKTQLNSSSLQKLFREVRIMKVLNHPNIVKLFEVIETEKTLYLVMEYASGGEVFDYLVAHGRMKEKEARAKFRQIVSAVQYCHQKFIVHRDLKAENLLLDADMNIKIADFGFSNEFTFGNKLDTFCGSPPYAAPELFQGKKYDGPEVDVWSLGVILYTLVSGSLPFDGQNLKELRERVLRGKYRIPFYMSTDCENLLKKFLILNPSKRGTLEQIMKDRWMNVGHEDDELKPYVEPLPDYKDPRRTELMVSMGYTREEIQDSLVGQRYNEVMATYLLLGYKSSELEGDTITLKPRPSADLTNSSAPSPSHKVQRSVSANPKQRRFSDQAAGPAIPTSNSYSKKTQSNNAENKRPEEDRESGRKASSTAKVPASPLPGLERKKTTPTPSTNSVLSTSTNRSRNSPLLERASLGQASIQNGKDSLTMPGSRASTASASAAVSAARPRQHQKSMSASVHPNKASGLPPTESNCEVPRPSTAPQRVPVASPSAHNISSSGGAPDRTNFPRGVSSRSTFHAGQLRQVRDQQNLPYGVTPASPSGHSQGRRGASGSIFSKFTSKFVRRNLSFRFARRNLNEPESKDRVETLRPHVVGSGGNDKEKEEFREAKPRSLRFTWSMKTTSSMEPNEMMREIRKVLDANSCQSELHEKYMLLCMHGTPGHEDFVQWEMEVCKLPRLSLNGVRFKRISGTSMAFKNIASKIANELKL

Sequence of MAP/microtubule affinity-regulating kinase 3 (Homo sapiens) (P27448 whole entry, looked up): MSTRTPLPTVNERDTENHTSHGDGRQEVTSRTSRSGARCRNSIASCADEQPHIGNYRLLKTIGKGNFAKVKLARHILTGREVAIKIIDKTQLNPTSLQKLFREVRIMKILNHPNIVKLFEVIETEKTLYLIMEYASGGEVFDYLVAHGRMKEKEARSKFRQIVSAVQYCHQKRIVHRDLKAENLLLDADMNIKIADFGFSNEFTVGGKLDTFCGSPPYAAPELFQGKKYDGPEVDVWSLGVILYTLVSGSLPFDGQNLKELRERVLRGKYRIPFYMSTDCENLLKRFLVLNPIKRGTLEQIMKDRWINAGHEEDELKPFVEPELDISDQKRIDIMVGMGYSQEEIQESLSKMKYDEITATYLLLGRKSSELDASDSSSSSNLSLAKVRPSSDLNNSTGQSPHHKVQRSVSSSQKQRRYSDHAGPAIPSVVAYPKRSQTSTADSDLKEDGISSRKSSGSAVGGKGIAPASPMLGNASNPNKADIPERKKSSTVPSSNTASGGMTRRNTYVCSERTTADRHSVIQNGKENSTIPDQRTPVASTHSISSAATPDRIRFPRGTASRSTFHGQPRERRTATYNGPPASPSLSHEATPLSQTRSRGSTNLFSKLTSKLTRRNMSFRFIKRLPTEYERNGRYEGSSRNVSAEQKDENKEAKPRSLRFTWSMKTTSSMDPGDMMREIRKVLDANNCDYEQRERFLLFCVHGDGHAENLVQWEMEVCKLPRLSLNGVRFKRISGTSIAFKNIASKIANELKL

SMILES	inhibition [1] [%]	inhibition [2] [%]	inhibition [3] [%]	inhibition [4] [%]	inhibition [5] [%]	inhibition [6] [%]	inhibition [7] [%]	inhibition [8] [%]	inhibition [9] [%]	inhibition [10] [%]
COc1cc(C)c(NC(=O)CN(C)C)cc1Nc1nc(Nc2cccc(F)c2C(N)=O)c2cc[nH]c2n1	0.73	-0.67	0.75	2.85	18.1	1.46	0.39	0.92	1.25	-2
NC(=O)c1cccc(Nc2nccc(Nc3cccc4[nH]ncc34)n2)c1	11.9	1.34	11.8	-1.78	8.97	0.69	25.3	0.64	23.7	0.92
CCCN1CCC=C(c2ccc(Nc3nc(Nc4ccccc4C(N)=O)c4cc[nH]c4n3)c(C)c2)C1	20.8	3.18	13.7	10	44.7	2.32	3.91	1.78	7.47	1.68
NS(=O)(=O)c1cccc(-c2ccc3c(NC(=O)C4CC4)n[nH]c3c2)c1	3.86	1.62	6.55	0.79	3.48	-0.26	7.26	-1.27	1.02	0.51
CCn1c(-c2nonc2N)nc2ccncc21	1.4	1.33	2.78	-0.81	2.39	1.17	3.2	0.41	3.51	-1.74
CS(=O)(=O)CCNCc1nc(-c2ccc3ncnc(Nc4ccc(F)c(Cl)c4)c3c2)cs1	-1.39	-0.14	0.31	-1.18	3.48	10.6	50.4	13.4	55.7	-0.48
Nc1nc(-c2ccc3c(c2)C(=Cc2cc(Br)c(O)c(Br)c2)C(=O)N3)cs1	-2.49	0.78	1.73	0.07	5.36	-1.04	7.91	0.49	10.6	0
CCn1c(-c2nonc2N)nc2c(C#CC(C)(C)O)nc(OC[C@@H](N)c3ccccc3)cc21	28.1	1.28	16.9	0.84	27.5	-0.06	4.44	0.08	3.19	1.17
NCc1ccc(-c2nc(-c3ccc(Cl)c(O)c3)c(-c3ccncc3)[nH]2)cc1	5.09	0.06	2.57	0.75	-1.02	-2.18	6.58	1.14	4.8	-0.38
CN1CCC(C(=O)Nc2n[nH]c3nnc(-c4ccccc4)cc23)CC1	4.62	2.21	3.02	3.21	5.92	6.32	13.6	2.9	8.1	1.18
Cc1cccc(-c2n[nH]cc2-c2ccc3ncccc3n2)n1	0.24	-0.19	-0.68	1.01	4.06	0.44	2.25	0.2	3.14	-0.96
CCn1c(-c2nonc2N)nc2c(N3CCCC3)nccc21	-0.19	2.01	3.21	0.66	6.1	-0.54	5.25	-1.08	1.33	2.95
Nc1nc(-c2ccccn2)c(-c2ccc3ncccc3n2)s1	8.13	0.3	2.26	3.67	7.64	2.16	5.61	1	5.53	-3.64
COc1cc2c(cc1Nc1nc(N3CCc4ccccc43)c3cc[nH]c3n1)N(C(=O)CN(C)C)CC2	6.25	0.37	1.93	1.9	2.27	1.09	5.08	0.08	7.67	1.14
COc1ccc(COc2ccc(Cc3cnc(N)nc3N)cc2OC)cc1	2.06	2.83	1.47	0.82	-1.43	10.8	0.82	3.14	0.25	1.26
O=C1NC(=O)C(N2CCc3ccccc32)=C1c1ccc(Cl)cc1	2.11	3.11	2.16	4.84	6.67	2.34	3.78	1	3.38	0.05
Fc1cccc(COc2ccc(Nc3ncnc4sc(-c5cccs5)cc34)cc2Cl)c1	3.4	0.59	1.48	2.25	3.16	2.11	5.61	1.36	5.08	1.15

SMILES	inhibition [1] [%]	inhibition [2] [%]	inhibition [3] [%]	inhibition [4] [%]	inhibition [5] [%]	inhibition [6] [%]	inhibition [7] [%]	inhibition [8] [%]	inhibition [9] [%]	inhibition [10] [%]
COc1cccc(-n2ncc3c(N/N=C/c4cccc(F)c4)ncnc32)c1	-1.64	1.82	5.56	4.24	11	2.81	11.8	1.92	6.42	0.05
O=C1Nc2ccc(C(=O)c3ccco3)cc2C1=Cc1cc(Cl)c(O)c(Cl)c1	8.65	1.71	6.69	4.89	17.8	4.13	11.5	6.52	34.7	2.14
CS(=O)(=O)CCN(CC#N)Cc1ccc(-c2ccc3ncnc(Nc4ccc(OCc5cccc(F)c5)c(Cl)c4)c3c2)o1	-0.24	0.8	-0.12	3.85	8.4	1.32	5.64	2.33	11.5	-0.92
COc1ccc(-c2ccncc2)cc1C(N)=O	5.66	1.72	2.64	3.65	8.7	2.15	5.97	0.23	6.75	
O=C1NC(=O)C(c2ccccc2Cl)=C1Nc1cccc(O)c1	13.6	0.9	8.27	1.6	4.56	0.62	2.78	0.71	0.58	1.47
CCCN1CCC(Oc2cc(Nc3nc(Nc4cccc(F)c4C(N)=O)c4cc[nH]c4n3)c(OC)cc2Cl)CC1	1.93	-0.13	2.83	1.25	21.2	1.13	3.91	0.85	0.99	-0.3
[O-][S+]1CCN(Cc2ccc(-c3ccc4ncnc(Nc5ccc(OCc6ccccc6)c(F)c5)c4c3)o2)CC1	1.39	0.67	1.47	2.88	1.82	2.24	4.41	1.32	9.37	-1.34
COc1cc(C=NNc2ncnc3c2cnn3-c2ccccc2)ccc1O	18.2	1.61	11.3	6.74	43.8	12.1	49.9	13.7	52	-0.32
CS(=O)(=O)Nc1ccc(N/C=C2\C(=O)Nc3ccccc32)cc1	16.1	3.29	18.9	-1.64	20.9	-0.49	-0.33	0.01	5.59	2.67
COc1ccc(-c2coc3ncnc(N)c23)cc1	-0.28	3.62	2.28	4.21	5.33	2.45	4.3	0.67	0.83	0.91
CS(=O)(=O)CCNCc1ccc(-c2ccc3ncnc(Nc4ccc(OCc5cccc(F)c5)c(C(F)(F)F)c4)c3c2)o1	-2.72	1.59	-0.39	4.21	3.14	3.81	9.5	3.07	10.4	2.7
CC1=C(C(=O)Nc2ccc3[nH]ncc3c2)C(c2ccc(F)cc2)NC(=O)N1 (centres undefined)	8.67	0.77	4.62	2.13	6.05	2.34	46.2	3.85	65.3	-0.93
CCc1cccc(NC(=O)Nc2ccc(Oc3ccc4nc(NC(=O)OC)[nH]c4c3)cc2)c1	3.47	-0.22	-1.15	-0.95	2.29	5.71	15.8	4.24	12.2	2.55
Fc1cccc(COc2ccc(Nc3ncnc4cc(-c5ccc[nH]5)sc34)cc2Cl)c1	-1.25	1.49	1.57	4.24	5.38	1	7.21	0.75	3.83	-1.15
Cn1cc(C=C2C(=O)Nc3cccnc32)c2ccccc21	7.16	1.67	6.49	4.43	23.5	3.06	15.5	1.53	15.3	1.17
Cc1nn(C)c2cc(N(C)c3ccnc(Nc4cccc(S(N)(=O)=O)c4)n3)ccc12	-2.37	1.36	0.82	4.84	5	1.93	6.83	2.38	7.27	-0.09
